Source: PubChem BioAssay (Tox21)
Active and inactive are the calls of the source. Calls follow the shape of the dose curve; as a rule, active = well fitted activation curve with a large enough effect in the repeat runs; inconclusive = weak or mixed curves; inactive = flat fitted curve, though single readings scatter.
% is scaled to controls: 0 for no effect and ±100 for the full control effect.

Test: Caspase-3/7 induction in CHO-K1 cells by small molecules, qHTS assay (AID 1346980); also: nearly all actives have a fitted effect of over 15% in size
Settings: CHO-K1 caspase-3/7 induction, Caspase-Glo luminescence, 17 h; series mostly up to 92.4 µM; caspase-3/7 activation: at the top concentration
Excerpt: National Center for Advancing Translational Sciences [NCATS]
NIH Chemical Genomics Center [NCGC]
U.S. Environmental Protection Agency [EPA]
National Institutes of Environmental Health Sciences [NIEHS]
National Toxicology Program [NTP]
Apoptosis is a process of programmed cell death and plays a central role in the development of multicellular organisms. It is a highly regulated process and induces cell death by activating caspases, which are the members of cysteine aspartic acid-specific protease (caspase) family. Caspases involved in apoptosis are classified by their mechanism of action as initiator caspases (caspase-2, -8, -9 and -10) and executioner caspases (caspase-3, -6, and -7). Inhibition of apoptosis results in number of cancers, autoimmune diseases, inflammatory diseases and viral infection. To identify small molecule compounds that induce apoptosis, a homogeneous, luminescent Caspase-Glo 3/7 assay was used. Wild type CHO-K1 cells were used to screen Tox21 libraries for identifying caspase-3/7 activity inducers.
CHO-K1 cells were dispensed at 1,500 per well in 5uL of culture medium into white solid bottom 1536-well plates (Corning Life Sciences, Corning, NY) using a Multidrop Combi (Thermo Scientific, Waltham, MA) dispenser. The assay plates were incubated at 37 C and 5% CO2 for 5hr, and then 23nL of compounds dissolved in DMSO and positive control were transferred using a Pintool station (Wako, San Diego, CA). The assay plates were incubated at 37C and 5% CO2 for 17hr. For caspase-3/7 activity read, 4uL of Caspase-Glo 3/7 reagent (Promega Corporation, Madison, WI) was added to each well of the assay plates using Flying Reagent Dispenser (FRD, Aurora Discovery, San Diego, CA) and incubated the assay plates at room temperature for 30min. The luminescence signal was quantified using a ViewLux plate reader (Perkin Elmer, Shelton, CT).
With `CC(C)(c1ccccc1)c1cc(-n2nc3ccccc3n2)c(O)c(C(C)(C)c2ccccc2)c1` the “caspase-3/7 activation” value was 0.625% [at 42.5 µM] (inactive). For `c1ccc2c(c1)-c1cccc3cccc-2c13`, the Potency was “inactive”. In the case of `Cc1nc2ccccc2c(=O)n1-c1ccccc1Cl`, the “caspase-3/7 activation” value is reported as -0.22% (inactive). With `COc1cc(CC(C)N)c(OC)cc1Br` (stereo not given) the “caspase-3/7 activation” value was 0.966% (inactive). For `C=CC(=O)OCC`, the “caspase-3/7 activation” value was 0.0852% (inactive). For `CCCCCCCCCCCCN=C(N)N`, the caspase-3/7 activation was -1.72% [at 3.27 µM] (inactive). For `CCCC[P+](CC)(CCCC)CCCC` (tested in a mixture with another compound), the “caspase-3/7 activation” value was -0.347% (inactive). For `C[CH2][Hg][S]c1ccccc1C(=O)O`, the Potency was “inactive”. With `CCC1(CC)C(=O)NC(=O)NC1=O` the “caspase-3/7 activation” value was -0.726% [at 42.5 µM] (inactive). With `Cc1cnc(C2=NC(C)(C(C)C)C(=O)N2)c(C(=O)O)c1` (stereo not given) the “caspase-3/7 activation” value was -0.837% (inactive). With `CCC(=O)O[C@@H]1C=C2CCC3C(CCC4(C)C3CC[C@@H]4OC(=O)CC)C2CC1` (stereo not given in full) the “caspase-3/7 activation” value was 0.0956% [at 42.5 µM] (inactive). For `CC(C)C1(C)N=C(c2ncccc2C(=O)O)NC1=O` (stereo not given), the “caspase-3/7 activation” value was 0.137% (inactive). In the case of `COC(=O)Cc1ccccc1`, the “caspase-3/7 activation” value is reported as -1.74% (inactive). In the case of `N#CC(C#N)=Cc1ccc(O)c(O)c1`, the “caspase-3/7 activation” value is reported as -0.0476% [at 42.5 µM] (inactive). With `SCc1ccccc1` the “caspase-3/7 activation” value was 0.458% (inactive). With `COc1ccc2c(c1OC)C(=O)O[C@H]2[C@@H]1c2cc3c(cc2CCN1C)OCO3` the “caspase-3/7 activation” value was 0.0294% [at 42.5 µM] (inactive). With `COP(=O)(OC)OC(Br)C(Cl)(Cl)Br` (stereo not given) the Potency was “inactive”. In the case of `C[C@@H]1C[C@@H]([C@H](O)CC2CC(=O)NC(=O)C2)C(=O)[C@@H](C)C1`, the Potency is reported as “inactive”. For `CC1(C)CC(=O)CC(C)(C)N1[O]`, the “caspase-3/7 activation” value was 1.37% (inactive). For `CC(Cl)C(=O)O` (stereo not given), the “caspase-3/7 activation” value was 0.261% (inactive). In the case of `CCOP(=S)(S)OCC`, the “caspase-3/7 activation” value is reported as -0.782% (inactive). In the case of `O=[N+]([O-])O[C@H]1CO[C@H]2[C@@H]1OC[C@H]2O[N+](=O)[O-]`, the “caspase-3/7 activation” value is reported as -0.965% [at 42.5 µM] (inactive). With `O=C(NC(=O)c1cc(F)c(F)cc1Cl)Nc1cc(F)ccc1N1CCC(C(=O)O)CC1` the “caspase-3/7 activation” value was -0.754% [at 42.5 µM] (inactive). In the case of `CCCBr`, the “caspase-3/7 activation” value is reported as 1.68% (inactive). In the case of `C=CC(=O)NC(C)(C)CC(C)=O`, the “caspase-3/7 activation” value is reported as 0.17% (inactive). In the case of `CN1CC[C@]23c4c5ccc(O)c4O[C@H]2[C@@H](O)CC[C@H]3[C@H]1C5`, the “caspase-3/7 activation” value is reported as -1.01% (inactive). For `Cc1ccc(N)c(C)c1`, the Potency was “inactive”. In the case of `OCCSSCCO`, the “caspase-3/7 activation” value is reported as -0.102% (inactive). For `O=[N+]([O-])c1cc(Cl)c(Cl)cc1Cl`, the “caspase-3/7 activation” value was 0.173% (inactive). For `O=C(O)C(F)(F)C(F)(F)C(F)(F)C(F)(F)C(F)(F)C(F)(F)C(F)(F)C(F)(F)F`, the “caspase-3/7 activation” value was 0.342% (inactive). In the case of `C=CCOC(=O)C(C)(C)OC(=O)c1cc(-n2c(=O)cc(C(F)(F)F)n(C)c2=O)ccc1Cl`, the “caspase-3/7 activation” value is reported as -1.15% (inactive). With `COc1ccccc1N1CCNCC1` the “caspase-3/7 activation” value was 1.23% [at 42.5 µM] (inactive). For `CC(=O)NNc1ccccc1`, the “caspase-3/7 activation” value was -0.74% (inactive). For `O=C(N/N=C/c1ccc([N+](=O)[O-])o1)c1cc([N+](=O)[O-])cc([N+](=O)[O-])c1O`, the “caspase-3/7 activation” value was -1.89% [at 42.5 µM] (inactive). In the case of `CC[N+]1(CCOC(=O)C(O)(c2ccccc2)c2ccccc2)CCCCC1`, the “caspase-3/7 activation” value is reported as 1.55% [at 42.5 µM] (inactive). With `C[N+]1(CCF)[C@@H]2CC[C@H]1CC(OC(=O)C(O)(c1ccccc1)c1ccccc1)C2` (stereo not given in full) the “caspase-3/7 activation” value was 0.0528% [at 42.5 µM] (inactive). For `COC1=CC(=O)O[C@@H](/C=C/c2ccc3c(c2)OCO3)C1`, the “caspase-3/7 activation” value was -6.17% (inactive). In the case of `CCOP(=O)(O)C(N)=O`, the “caspase-3/7 activation” value is reported as 0.0449% (inactive). For `COc1cc(CC#N)cc(OC)c1OC`, the “caspase-3/7 activation” value was 0.418% [at 42.5 µM] (inactive). With `Cc1ccccc1` the “caspase-3/7 activation” value was 0.234% (inactive).
